From PubChem
DT40 TDP1 no CPT: qHTS for Inhibitors of human tyrosyl-DNA phosphodiesterase 1 (TDP1): qHTS in cells in absence of CPT; DT40 Tdp1-/- hTDP1 cells, no CPT, ATP luminescence, 48 h; AID 686978, 2013; Potency, µM (top dose mostly 46.2 µM), most hits filed as inhibitors; 15% of 420,000 active; further: nearly all actives have a fitted effect of over 55% in size
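Cells were dispensed at 400 per well, compounds added by pin tool, plates incubated ≥48 hr at 37 °C, then CellTiter-Glo added for 30 min at room temperature before luminescence reading. Line: DT40 Tdp1-/- complemented with hTDP1; camptothecin omitted.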
TDP1 inh: qHTS Assay for Inhibitors of Tyrosyl-DNA Phosphodiesterase (TDP1). Potency, µM (series often up to 130 µM), most hits filed as inhibitors. recombinant TDP1, AlphaScreen DNA substrate cleavage. 0.28% of 350,000 active; further: nearly all actives have a fitted effect of over 40% in size
Target sequence (Q9NUW8 whole entry, looked up): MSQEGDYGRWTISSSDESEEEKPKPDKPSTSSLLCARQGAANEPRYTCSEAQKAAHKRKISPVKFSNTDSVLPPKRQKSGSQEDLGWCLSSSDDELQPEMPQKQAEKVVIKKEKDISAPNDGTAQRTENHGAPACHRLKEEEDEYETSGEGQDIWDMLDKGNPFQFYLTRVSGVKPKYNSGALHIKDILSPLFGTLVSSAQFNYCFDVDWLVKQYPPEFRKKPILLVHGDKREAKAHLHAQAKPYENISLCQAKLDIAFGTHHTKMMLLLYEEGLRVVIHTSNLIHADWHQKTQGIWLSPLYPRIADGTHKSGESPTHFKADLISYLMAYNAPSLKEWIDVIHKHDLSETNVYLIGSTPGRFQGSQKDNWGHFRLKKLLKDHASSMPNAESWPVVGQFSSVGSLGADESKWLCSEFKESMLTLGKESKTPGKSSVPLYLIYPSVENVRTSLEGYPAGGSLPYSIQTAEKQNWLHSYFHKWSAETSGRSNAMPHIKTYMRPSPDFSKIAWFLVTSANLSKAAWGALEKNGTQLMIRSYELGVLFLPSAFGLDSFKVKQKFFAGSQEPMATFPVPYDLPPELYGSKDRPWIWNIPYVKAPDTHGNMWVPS
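Recombinant human Tdp1 (E. coli-expressed, 1 nM final) preincubated with compounds 15 min at room temperature, then 5'-biotin/3'-phosphotyrosine-FITC DNA substrate (15 nM final) added for 5 min. AlphaScreen beads (10 ug/ml final) added 10 min; cleavage lowers signal.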
ELG1 repair inh: qHTS screen for small molecules that inhibit ELG1-dependent DNA repair in human embryonic kidney (HEK293T) cells expressing luciferase-tagged ELG1 | Potency, µM (series often up to 46.1 µM), hits mostly inhibitors | 2.3% of 330,000 active | AID 504467, 2011 | HEK293T ELG1-luciferase reporter, luminescence, 16 h; DNA damage induced by 5-fluorouridine; further: nearly all actives have a fitted effect of over 55% in size
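Luminescence from the luciferase reporter, measured 30 min after ONE-Glo reagent at room temperature, was the read-out. Beforehand, 2,000 cells per well were exposed for 16 hr at 37 °C to 5-fluorouridine together with compound or vehicle.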
Giardia kill: Small Molecules that selectively kill Giardia lamblia: qHTS | Giardia lamblia trophozoite viability | activity change, % at 7.66 µM, hits read low | 0.15% of 340,000 active | AID 540267, 2011; in the data active means activity change below about -80%; inconclusive means between about -30% and that limit;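 further: parasites exposed to compound for two days anaerobically before the ATP read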
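Media and compound were dispensed first, then trophozoites at 100 cells/well; plates sat 48 hrs at 37 deg C without oxygen before ATP luminescence reagent was added and read after 15-30 min at room temperature.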
TDP1 cell CPT: qHTS for Inhibitors of human tyrosyl-DNA phosphodiesterase 1 (TDP1): qHTS in cells in presence of CPT; chicken DT40 Tdp1-/-;hTDP1 cells + 20 nM CPT, ATP luminescence, 48 h; Potency, µM (series often up to 46.2 µM), hits mostly inhibitors; 12% of 420,000 active; further: nearly all actives have a fitted effect of over 55% in size
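Cell growth measured by CellTiter-Glo luminescence after a minimum 48 h, 37 C compound exposure with 20 nM CPT in Tdp1-knockout DT40 cells stably expressing hTDP1, seeded 400/well; qHTS titration format.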
IL1B secr inh: qHTS for Inhibitors of Inflammasome Signaling: IL-1-beta AlphaLISA Primary Screen | 4.7% of 360,000 active | AID 743279, 2014 | THP-1 LPS/ATP IL-1B secretion, AlphaLISA, 16 h; stronger effect = lower value | activity change, % at 57.5 µM; in the data active means activity change below about -50%; inconclusive means mostly about -30% to -49%
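Secreted IL-1B measured by AlphaLISA bead assay after 16 h compound exposure of THP-1 cells; compounds (final up to 57.5 uM) added 1 h before LPS (250 ng/mL) and ATP (1.25 mM) stimulation; lower signal means less secretion.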
A number is an active result; 0 = inactive; ? = inconclusive; - = not tested or not shown; [ ] = dose if it differs, or a comment. Most compounds without a hit are left out; they make up all but 19% or so of the library. Unless noted, the call rests on the fitted dose curve; in most records, active means well fitted curve in the direction sought with a large enough effect; inconclusive means small, poorly fitted or top-dose-only effect, or another doubt; inactive means no such curve, though single readings can be large; an effect the other way counts as inactive or inconclusive.

SMILES	DT40 TDP1 no CPT	TDP1 inh	ELG1 repair inh	Giardia kill	TDP1 cell CPT	IL1B secr inh
CCN1C(=O)[C@H]2[C@@H](c3ccc(SC4CCCCC4)cc3)N[C@@](CC(C)C)(C(=O)OC)[C@H]2C1=O	21µM	0	0	0	?	0
CN1CCC(Nc2ncc3ncnc(Nc4ccc(F)c(Cl)c4)c3n2)CC1	21µM	0	-	-	?	-
Cc1nc2scc(C)n2c(=O)c1S(=O)(=O)Nc1ccc(OC(F)(F)F)cc1	14.6µM	0	0	0	20.6µM	0
Cc1ccc2c(c1)CN(CCNC(=O)c1cc3ccccc3oc1=O)CC(C)O2 (stereo not given)	0	-	-	-	0[9.04 µM]	-
O=C1c2ccccc2C(c2nnnn2-c2ccc3c(c2)OCCO3)N1Cc1ccc2c(c1)OCO2 (stereo not given)	16.4µM	-	-	-	18.4µM	0
COc1ccc(N=Cc2cc(Cc3ccccc3Cl)cc([N+](=O)[O-])c2O)cc1OC	25.9µM	0	?	0	?	0
Cc1ccc(S(=O)(=O)NCC(c2ccco2)N2CCN(c3ccccc3F)CC2)cc1 (stereo not given)	16.4µM	0	-	-	?	-
Cc1ccc(CNc2ccc(-c3nc(-c4ccco4)no3)cc2[N+](=O)[O-])cc1	0	0	-	-	0	-
COC(=O)c1ccc2nc(-c3ccc(C#N)cc3)c(Cc3ccsc3)n2c1	23µM	-	-	-	?	0
CCc1nc2ccc(C(=O)Nc3cccc(OCC(=O)N(C)C)c3)cn2c1N(C)C(=O)c1cccc(OC)c1	?	-	-	-	?	0
Cn1c2ccccc2c2nnc(N/N=C/c3ccc(O)cc3)nc21	0	-	-	0	0	0
COc1ccc(NC(=O)CN(C)S(=O)(=O)c2ccc3nc(C)sc3c2)cc1Cl	8.2µM	0	-	-	23µM	-
COc1ccc(C2C(C(=O)Nc3ccccc3)=C(C)Nc3nc(-c4ccccc4)nn32)cc1OC (stereo not given)	0	0	-	-	0	-
CC(=O)c1ccc(N2CCN(C(=O)Nc3ccc(F)cc3F)CC2)cc1	0	0	0	0	?	0
CN1CCCN(Cc2nc(-c3cccc(C(F)(F)F)c3)no2)CC1	16µM	0	?	0	?	0
CCOC(=O)[C@]12CCCC=C1N(Cc1ccco1)C(=O)[C@H](CC(=O)NCC13CC4CC(CC(C4)C1)C3)C2	?	-	-	-	25.9µM	-55.4
C/C(=C/C(=O)O)C(=O)Nc1cccc(C(F)(F)F)c1	0	0	0	0	?	0
CCCCN(CC)CCCNC(=O)CS(=O)(=O)Cc1nc(-c2ccc(C)cc2)oc1C	20.6µM	0	-	-	?	-
CSCCC(NS(=O)(=O)c1cccc(C(F)(F)F)c1)C(=O)N(C)Cc1ccc2c(c1)OCCO2 (stereo not given)	?	0	0	0	?	0
O=C(CSc1ccccn1)N/N=C/c1cc([N+](=O)[O-])ccc1O	?	0	16.4µM	0	?	0
CC(=O)CCc1oc2ccc(NC(C)=O)cc2c1-c1ccc(C)o1	0	0	?	0	0	0
COc1cc(CNC2CCCCCC2)cc(OC)c1O	0	0	0	0	0	0
CCOc1ccccc1/C=C/c1cc(C(=O)O)c2ccccc2n1	?	0	?	0	0	0
CCNC(=S)Nc1ccc2c(c1)c(=O)n(C)n2-c1cc(C)cc(C)c1	?	-	-	-	?	0
COc1ccc(-c2c(C)nn3c(N4CCN(c5cc(Cl)ccc5C)CC4)cc(C)nc23)cc1OC	?	0	-	-	0	-
